From PubChem BioAssay
Unmarked numbers belong to inactive results. How the calls were made is not given here.

What follows are compounds tested against Pantothenate synthetase (Mycobacterium tuberculosis (strain ATCC 25618 / H37Rv)) (UniProt P9WIL5) (assay: Recombinant Mtb pantothenate synthetase (PanC) inhibitors, coupled enzyme, confirmatory (AID 375;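 further: 0% = full reaction with vehicle and 100% = no enzyme background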)). Settings: coupled enzyme assay; at 10 µM, stronger effect = higher value.
Pantothenate synthetase (Mycobacterium tuberculosis (strain ATCC 25618 / H37Rv)), sequence (P9WIL5 whole entry, looked up): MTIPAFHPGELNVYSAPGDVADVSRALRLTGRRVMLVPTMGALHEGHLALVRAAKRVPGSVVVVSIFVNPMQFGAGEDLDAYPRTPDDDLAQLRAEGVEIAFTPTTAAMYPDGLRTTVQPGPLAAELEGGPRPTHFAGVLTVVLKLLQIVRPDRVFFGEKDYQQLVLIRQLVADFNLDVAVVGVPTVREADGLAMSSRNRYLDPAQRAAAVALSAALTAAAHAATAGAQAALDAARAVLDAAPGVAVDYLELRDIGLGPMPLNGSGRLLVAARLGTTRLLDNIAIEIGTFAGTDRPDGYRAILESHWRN

First: CCN(CC)C(=O)CSc1nc2ccccc2c(=O)n1CCC(=O)NCc1ccc(F)cc1
Second: COCCn1c(=N)c(C(=O)NCCc2ccccc2)cc2c(=O)n3cccc(C)c3nc21
The inhibition of the first is lower: 0% for the first, 3% for the second.

`COc1ccc(OC)c(C(=O)c2ccc(C(=O)O)cc2)c1` and `COc1ccc(C(=O)Nn2c(C3CCC3)nc3ccccc3c2=O)c(OC)c1` are the same in inhibition: 0% for the first, 0% for the second.

First: COCCn1cc(C(=O)NCCCN2CCC(C)CC2)c2c3ccccc3n(C)c2c1=O
Second: O=C(CCN1C(=O)COc2ccccc21)NCCCN1CCN(c2ccccc2F)CC1
The inhibition of the first is higher: 2% for the first, 0% for the second.

First: CC(NC(=O)c1cc2c(=O)n(C)c3ccccc3c2n1C)c1ccc2c(c1)OCCO2 (stereo not given)
Second: Cc1cccc(N2CCN(C(=O)c3cc4c(=O)[nH]c5ccccc5c4n3C)CC2)c1C
The inhibition of the first is lower: 3% for the first, 7% for the second.

Going from `CCOC(=O)Cn1c(=O)c(-c2ccccc2N)nc2ccccc21` to `CCOc1ccccc1CN1C(=O)c2ccccc2C1C(=O)NCC1CCCO1` (stereo not given), the inhibition rises from 3% to 11%.

Compared with `COc1cccc(CN(C)CC(=O)NC(=O)NCc2ccco2)c1`, `COc1cc2c(=O)n(Cc3ccccc3)c(=O)n(CC(=O)NCc3ccco3)c2cc1OC` is higher in inhibition: 0% for the first, 7% for the second.

Compared with `Cn1c(-c2ccccc2)cc(=O)c2ccccc21`, `O=C(NC1=NCCS1)c1nc(-c2ccccc2)n(-c2ccccc2)n1` is higher in inhibition: 0% for the first, 3% for the second.

`O=C(CN1C(=O)COc2ccccc21)NCCCN1CCc2ccccc2C1` and `CCN(C(=O)CN1CCN(c2ccccc2OC)CC1)c1c(N)n(Cc2ccccc2)c(=O)[nH]c1=O` are the same in inhibition: 0% for the first, 0% for the second.

Compared with `CC(NC(=O)CSc1n[nH]c(=O)n1C1CC1)C12CC3CC(CC(C3)C1)C2` (stereo not given), `CC(=O)c1cccc(NC(=O)N2C3CCC2CC(O)(c2cccnc2)C3)c1` (stereo not given) is lower in inhibition: 3% for the first, 0% for the second.

`COc1ccccc1C(=O)N1CCN(C(=O)c2ccncc2)CC1` and `O=C(O)c1ccccc1C(=O)Nc1ccccc1` are the same in inhibition: 0% for the first, 0% for the second.

Compared with `O=S(=O)(Nc1ncccn1)c1ccc(Nc2ncnc3ccccc23)cc1`, `Cc1c2cnn(CC(=O)N3CCN(c4ncccn4)CC3)c(=O)c2c(C)n1Cc1ccc(F)cc1` is lower in inhibition: 6% for the first, 0% for the second.

Going from `CN(C)c1oc(-c2ccccc2Cl)nc1C#N` to `CC(C)OC(=O)c1cc(=O)[nH]c2ccccc12`, the inhibition falls from 4% to 0%.

`Cc1cc(C)n(-c2nc3nonc3nc2-n2nc(C)cc2C)n1` and `Cc1cc(C)nc(SCc2nnc(SCC(=O)Nc3ncc(C)s3)n2Cc2ccco2)n1` are the same in inhibition: 0% for the first, 0% for the second.

`Cc1cc(C(=O)Nc2nnc(C(F)(F)F)s2)no1` and `COC(=O)c1ccccc1NC(=O)c1cc(-c2ccc(OC)c(OC)c2)on1` are the same in inhibition: 0% for the first, 0% for the second.

First: Cc1ccc(-n2ncc3c(N4CCN(c5ccc(F)cc5)CC4)ncnc32)c(C)c1
Second: Cc1ccc2nc(-c3ccc(S(=O)(=O)N4CCOCC4)cc3)cn2c1
The inhibition of the first is higher: 6% for the first, 0% for the second.

`Cn1c(C(=O)OC(C(=O)NC2CCCC2)c2cccnc2)cc2sccc21` (stereo not given) and `Cc1ccccc1NC(=O)C1CCN(c2cnccn2)CC1` are the same in inhibition: 0% for the first, 0% for the second.

Going from `N#CC1=C(N)Oc2cc(O)ccc2C1C1CCCCC1` (stereo not given) to `Cn1cc(Br)c(C(=O)NC2CCCCC2)n1`, the inhibition rises from 0% to 4%.

`COCCn1c(C)cc(C(=O)COC(=O)c2n[nH]c3ccccc23)c1C` and `COc1ccccc1CC1(C)NC(=O)N(CC(=O)Nc2cc(C)on2)C1=O` (stereo not given) are the same in inhibition: 1% for the first, 1% for the second.

`O=[n+]1cc(-c2ccc(F)cc2)n([O-])c2c1CCC2` and `CN(C)c1ccc(CNC2CC(C)(C)NC(C)(C)C2)cc1` are the same in inhibition: 0% for the first, 0% for the second.

`CC(C)OC(=O)CSc1nnc(-c2ccco2)n1N` and `COc1cc(NC(=O)C2C3C=CC(C3)C2C(=O)O)c(OC)cc1Cl` (stereo not given) are the same in inhibition: 0% for the first, 0% for the second.
